Data reported in PubChem BioAssay AID743279 (National Center for Advancing Translational Sciences (NCATS), 2014).
In all, about 360,000 compounds went through this assay and about 17,000 (4.7%) were called active. Roughly 5% stayed inconclusive and do not appear here. The full list was thinned out, with actives kept by preference. Unmarked numbers belong to inactive results. Cut-off read from the data, not from the text of the source: active = activity change below about -50%; inconclusive = mostly about -30% to -49%; inactive = weaker than that.

Assay: qHTS for Inhibitors of Inflammasome Signaling: IL-1-beta AlphaLISA Primary Screen
Settings: THP-1 LPS/ATP IL-1B secretion, 16 h; at 57.5 µM, stronger effect = lower value
Summary of the method: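 THP-1 cells pretreated 1 hr with compounds (up to 57.5 uM final), then stimulated with LPS (250 ng/mL final) plus ATP (1.25 mM final); secreted IL-1B measured by AlphaLISA after 16 hr, decreased signal indicating inhibition.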
% is set by controls: 0 for no effect and ±100 for the full control effect.

| Compound | activity change |
| --- | --- |
| CCOC(=O)C(=Cc1ccccc1OC)C(=O)OCC | -99.3% (active) |
| NNC(=O)C1CCCn2c1nc1sc3c(c1c2=O)CCCC3 (centres undefined) | 0% |
| CCOc1ccc(CN2CCCN(C)CC2)cc1 | 14.6% |
| CC(OC(=O)CNC(=O)c1ccco1)C(=O)Nc1ccc(Cl)cn1 (centres undefined) | 12.3% |
| C[C@H](CO)N1C[C@H](C)[C@@H](CN(C)S(=O)(=O)c2ccc(Oc3ccccc3)cc2)OCc2cn(nn2)CCCC1=O | 4.67% |
| O=C(C1CCCO1)N1CCN(C(=O)C23CC4CC(CC(C4)C2)C3)CC1 (centres undefined) | 9.67% |
| COc1ccccc1NC(=O)CSc1nc2sc3c(c2c(=O)n1-c1ccccc1)CCN(C)C3 | -4.77% |
| O=C(NCc1ccccc1)c1onc(CSc2nc3ccccc3[nH]2)c1C(=O)NCc1ccccc1 | -5.65% |
| O=C1C(Cl)=C(Oc2ccccc2)C(=O)c2ccccc21 | -18% |
| Cc1ccc(COc2ccc(C(=O)NN)cc2)cc1 | -17.7% |
| Cc1oc2cc3oc(=O)ccc3cc2c1C | -4.45% |
| O=C1C2C3C=CC(C3)C2C(=O)N1c1ccc(-c2nc3ccccc3c(=O)o2)cc1 (centres undefined) | -10.4% |
| COc1ccc(C(CNC(=O)c2cccc(S(=O)(=O)Nc3ccc(Br)cc3)c2)N(C)C)cc1 (centres undefined) | -12.1% |
| Cc1cccc(NC(=O)C(C)SCc2ccccc2)c1 (centres undefined) | 58.8% |
| O=C1CCCN1CCCNC(=S)Nc1ccc(F)c(Cl)c1 | 4.41% |
| CN1CCN(C(=O)c2ccc(-c3cc4nc(NCc5cccnc5)n(C)c(=O)c4s3)cc2)CC1 | -15.2% |
| CCCCN(Cc1ccccc1)C(=O)C1CCN(Cc2sccc2C)CC1 | -20.5% |
| C/C(=N\NC(=S)NCc1ccccc1)c1ccc(Cl)cc1 | 0% |
| Cc1cc(Cl)ccc1OCc1nc(-c2ccncc2)no1 | -55.8% (active) |
| CCOC(=O)C1CCCN(C(=O)c2ccc(N(C)C)cc2)CC1 (centres undefined) | 14.2% |
| Cc1ccc(NC(=O)CN(C)C(=O)c2cccc(S(=O)(=O)N3CCCC3)c2)cc1 | 8.98% |
| COc1cccc(N(C(=O)c2snc(C(N)=O)c2N)C(C(=O)NCC2CCCO2)c2c[nH]c3ccccc23)c1 (centres undefined) | -66.5% (active) |

| Compound | activity change |
| --- | --- |
| COc1ccc(C(C)=O)cc1CN1C(=O)NC2(CCCCC2C)C1=O (centres undefined) | -5.22% |
| CC(C)Cc1nnc(NC(=O)CCc2ccccc2)s1 | 8.78% |
| CC1(C(=O)NCC2CCOCC2)Cc2c(-c3cccc(C(N)=O)c3)ccnc2O1 (centres undefined) | 40.9% |
| O=C(CSc1ncn[nH]1)Nc1nsc(-c2ccccc2)n1 | 10.9% |
| FC(F)(F)C1CCCN(c2nsc3ccccc23)C1 (centres undefined) | -76% (active) |
| CC(NC(=O)CCC(=O)N1CCN(S(=O)(=O)c2ccc(Cl)cc2)CC1)c1ccccc1 (centres undefined) | 45.7% |
| C[C@@H]1CN([C@@H](C)CO)C(=O)c2cccc(NS(=O)(=O)c3ccc(F)cc3)c2O[C@H]1CN(C)C(=O)NC1CCCCC1 | 2.27% |
| COc1cc([C@H](Cc2ccccc2)NC(C)=O)oc(=O)c1 | 22.9% |
| O=C(Cc1ccc(Br)cc1)N1CCN(c2ccccn2)CC1 | 8.64% |
| Cc1cc(Br)ccc1NC(=O)CCCOc1cc(=O)n(C)c2ccccc12 | -13.4% |
| N#Cc1ccc(/C=C2\CCn3c2nc2cc(C(=O)O)ccc2c3=O)cc1 | -13.5% |
| CC1(C(=O)Nc2ccc3c(c2)OCCO3)CSCC(=O)N1CCOc1ccccc1 (centres undefined) | -3.47% |
| Cc1cc(C)c2c(=O)n3c(nc2c1)C(CC(C)C)NC(=O)c1cc2ccccc2cc1-3 (centres undefined) | 24.5% |
| CCCCN(C=O)c1c(CC)nc2c(OCCC3CCCCC3)cccn12 | -56.6% (active) |
| CCN(CC(=O)Nc1c(F)cccc1F)C(=O)c1ccc(S(=O)(=O)N2CCCCC2)cc1 | -1.87% |
| O=C(Cn1cc(C(F)(F)F)ccc1=O)N/N=C/c1ccc(Cl)cc1Cl | 0% |
| CC(C)(C)C1C/C(=C/c2ccco2)C(=O)/C(=C/c2ccco2)C1 (centres undefined) | -67.3% (active) |
| Cc1ccccc1-c1nc(NC(C)C)nc2cc(-c3ccccc3)sc12 | 19.3% |
| OC[C@@H]1CN(Cc2ccc(F)cc2)C[C@H](n2cnc3c(NC4CCCC4)ncnc32)O1 | 0% |
| Cc1nc(N)sc1-c1ccccc1 | -26.3% |
| CCCCCCCCn1c2c(c(=N)c3c1CCC3)CCCC2 | -89.8% (active) |
| CSc1ccccc1-c1nnc(-c2ccc(Cl)cc2)o1 | -6.95% |
